From PubChem BioAssay AID651612 (The Scripps Research Institute Molecular Screening Center, 2012) come the findings set out here.

A word on the inhibition: it is the drop in the measured response relative to a control, in per cent.

The structures appear in SMILES notation. About 1,500 (68%) of roughly 2,200 compounds were called active. The set was probably picked from earlier hits. Only a sample is shown. A number with no mark means an inactive call. Rule as the data show it: active = inhibition above about 23%; inactive = the rest.

Chain of Perilipin-5 (Homo sapiens) + 1-acylglycerol-3-phosphate O-acyltransferase ABHD5 (Homo sapiens) (Q00G26 whole entry, looked up): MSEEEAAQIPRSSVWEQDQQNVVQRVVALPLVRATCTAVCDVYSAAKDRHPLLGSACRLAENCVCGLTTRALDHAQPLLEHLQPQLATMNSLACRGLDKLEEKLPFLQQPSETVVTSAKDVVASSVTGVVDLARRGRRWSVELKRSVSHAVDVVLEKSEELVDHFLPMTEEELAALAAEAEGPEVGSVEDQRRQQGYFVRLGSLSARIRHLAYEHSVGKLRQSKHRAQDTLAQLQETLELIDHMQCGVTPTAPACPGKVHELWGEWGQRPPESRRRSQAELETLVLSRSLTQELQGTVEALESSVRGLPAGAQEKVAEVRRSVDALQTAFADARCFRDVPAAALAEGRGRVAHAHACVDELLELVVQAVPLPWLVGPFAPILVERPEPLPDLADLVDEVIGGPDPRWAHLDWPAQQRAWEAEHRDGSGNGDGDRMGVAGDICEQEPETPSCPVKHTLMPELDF
Chain of Perilipin-5 (Homo sapiens) + 1-acylglycerol-3-phosphate O-acyltransferase ABHD5 (Homo sapiens) (Q8WTS1 whole entry, looked up): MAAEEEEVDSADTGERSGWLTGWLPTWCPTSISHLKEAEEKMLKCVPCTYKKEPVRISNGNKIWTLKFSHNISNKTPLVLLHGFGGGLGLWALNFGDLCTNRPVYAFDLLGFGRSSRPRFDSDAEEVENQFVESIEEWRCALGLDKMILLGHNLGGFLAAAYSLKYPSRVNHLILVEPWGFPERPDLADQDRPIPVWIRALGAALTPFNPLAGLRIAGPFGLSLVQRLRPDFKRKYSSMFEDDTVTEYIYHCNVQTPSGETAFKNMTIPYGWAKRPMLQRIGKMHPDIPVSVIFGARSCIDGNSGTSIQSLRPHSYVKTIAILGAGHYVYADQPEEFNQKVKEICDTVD

This assay concerns the target Perilipin-5 (Homo sapiens) + 1-acylglycerol-3-phosphate O-acyltransferase ABHD5 (Homo sapiens) (UniProt Q00G26+Q8WTS1). Put plainly: ABHD5-PLIN5 interaction inhibitors, confirmation, biochemical, luminescence (AID 651612).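 Also: 0% = DMSO vehicle wells.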 The following applies: at 4 µM, stronger effect = higher value.
Consider `COc1ccc(CN2C(=O)NC(=O)/C(=C\c3ccc(OC)c(OC)c3OC)C2=O)cc1`, for which the inhibition is 36.5% (active).
The same measure for `CN(C)CC1Oc2ccccc2OC1(O)c1ccccc1` (stereo not given): 77.6% (active); for `Cc1cccc(N2C(=O)NC(=O)/C(=C\c3cnn(-c4ccccc4)c3)C2=O)c1`: 66.4% (active); for `CCc1nnc(NS(=O)(=O)c2ccc(N=Cc3c(O)n(-c4ccccc4)c(=O)[nH]c3=O)cc2)s1`: 7.03%.
Turning to `CCOC(=O)[C@]12Cc3ccccc3[C@H]1N(C1CCCCC1)C(=O)c1cc(OC)ccc12`, the inhibition is 23.3% (active).
